Assay results reported in PubChem BioAssay AID1851 (National Center for Advancing Translational Sciences (NCATS), 2009).
The whole screen tested about 16,000 compounds, of which about 5,800 (36%) were called active. Inconclusive results (about 23%) are left out. Calls follow the shape of the dose curve; as a rule, active = well fitted curve in the direction sought with a large enough effect; inconclusive = small, poorly fitted or top-dose-only effect, or effect the other way; inactive = no such curve, though single readings can be large or run the other way. The list shows a part of the results.

Target: Cytochrome P450 2C19 (Homo sapiens) (UniProt P33261)
Sequence (P33261 whole entry, looked up): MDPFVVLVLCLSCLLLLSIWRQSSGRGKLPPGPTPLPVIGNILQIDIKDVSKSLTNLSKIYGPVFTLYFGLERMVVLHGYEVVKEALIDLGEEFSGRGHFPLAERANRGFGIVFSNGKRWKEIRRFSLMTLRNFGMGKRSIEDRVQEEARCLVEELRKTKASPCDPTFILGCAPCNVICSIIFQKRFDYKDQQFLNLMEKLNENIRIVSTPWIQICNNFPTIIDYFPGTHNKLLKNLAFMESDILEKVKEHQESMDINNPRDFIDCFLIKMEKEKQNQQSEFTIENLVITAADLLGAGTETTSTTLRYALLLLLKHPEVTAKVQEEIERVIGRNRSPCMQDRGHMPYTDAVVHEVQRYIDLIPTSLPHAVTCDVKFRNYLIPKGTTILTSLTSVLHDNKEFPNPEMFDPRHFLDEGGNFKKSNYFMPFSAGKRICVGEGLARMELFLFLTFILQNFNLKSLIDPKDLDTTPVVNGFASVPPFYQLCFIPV
Experiment: Cytochrome panel assay with activity outcomes
Conditions: recombinant CYP, pro-luciferin dealkylation, luminescence, p450-cyp2c19; series mostly up to 57.1 µM
% is scaled to controls: 0 for no effect and ±100 for the full control effect.

AC50, inactive:
CCCN[C@@H](C)C(=O)Nc1ccccc1C, CN[C@H]1[C@@H](O[C@@H]2[C@H](O[C@@H]3[C@@H](O)[C@@H](O)[C@@H](N=C(N)N)[C@@H](O)[C@@H]3N=C(N)N)O[C@H](C)[C@@]2(O)C=O)O[C@@H](CO)[C@@H](O)[C@H]1O, CN1C(=O)C(CC(N)=O)N(NC(=O)c2ccc(Cl)cc2)C1=S (configuration not stated), CN(C)c1ncc2nc(-c3ccc(F)cc3)c(=O)n(C[C@H]3CCCO3)c2n1, O=C(CSc1nc(-c2ccccc2)nc2ccccc12)Nc1nccs1, CN(C)CC[C@H](c1ccc(Br)cc1)c1ccccn1, CN(C)Cc1ccccc1-c1cncnc1NCc1cccnc1, Cc1ccccc1-c1nc(N2CCN(C)CC2)c2ccccc2n1, CCOC(OCC)P(=O)(O)CCCNCc1ccc(Cl)c(Cl)c1, Cn1ccc2cc3c(cc21)CCN3C(=O)Nc1cccnc1, O=c1[nH]c2ccccc2c2ccccc12, COc1ccc(-c2ccc(N)[n+](CCCC(=O)O)n2)cc1, CC(/C=C/c1ccccc1)=N/NC(=O)CNC(=O)c1ccc2c(c1)OCO2, CN1CCN(c2nc(-c3ccoc3)nc3ccccc23)CC1, COc1ccc(C2/C(=C(/O)c3ccccc3)C(=O)C(=O)N2c2ccccn2)c(OC)c1 (configuration not stated), O=C1COc2ccccc2CN1, CC(=O)N[C@@H](Cc1c[nH]c2ccccc12)C(=O)OCc1cc(C(F)(F)F)cc(C(F)(F)F)c1, COCCn1c(=O)c(-c2ccccc2)nc2cnc(Nc3ccccc3)nc21, C=C[C@@]1(C)CC(=O)[C@@]2(O)[C@@]3(C)[C@H](O)CCC(C)(C)[C@@H]3[C@H](O)[C@H](OC(C)=O)[C@]2(C)O1, Cc1noc(C)c1-c1ccc2ncnc(N3CCN(C)CC3)c2c1, COCC(=O)N1CCC2(CCCN(C(=O)Nc3cccc(F)c3)C2)CC1, COc1ccc(S(N)(=O)=O)cc1C(=O)NCCCN1CCN(c2ccc(C)cc2)CC1, COCCn1c(=O)c(-c2cc(F)cc(F)c2)nc2cnc(Oc3cccc(Cl)c3)nc21

AC50, active:
Cc1cnc(CNc2ncncc2-c2ccccc2C)cn1 7.94 µM, S=c1[nH]nc(C2CCCCC2)n1/N=C/c1cccs1 0.708 µM, O=C(Cn1cc(C(=O)c2ccco2)c2ccccc21)NCc1ccco1 2.24 µM, CN(C1CCCCC1)S(=O)(=O)c1ccc(NC(=S)NC(=O)c2cccs2)cc1 3.55 µM, Cc1ccc(OCC(=O)N/N=C\c2c(C)n(C)c3ccccc23)c([N+](=O)[O-])c1 8.91 µM, CC(=O)c1c(C)[nH]c(C(=O)COc2ccc(C#N)cc2)c1C 8.91 µM, Cc1ccc(C(=O)Nc2ccc(Cc3ccncc3)cc2)cc1[N+](=O)[O-] 1.12 µM, Cc1cccc(C(CC(=O)N2CCCC2)c2ccccc2)c1O (configuration not stated) 1.41 µM, COc1ccc(CNn2c(C)nc3ccccc3c2=O)cc1 0.316 µM, CCn1cc(-c2nnnn2-c2ccc(Cl)cc2)c(=O)c2ccccc21 17.8 µM, Cc1ccc(N2CC(C(=O)Nc3cc(C)on3)CC2=O)cc1 (configuration not stated) 5.62 µM, COc1ccc(CNC(=O)c2csc(Cc3ccc(Cl)cc3)n2)cc1 2.51 µM, C=CCC(C)(NCc1ccccc1)c1ccco1 (configuration not stated) 11.2 µM, Cc1ccccc1/C=C1\OC(=O)c2ccccc21 7.94 µM, c1ccc(CNc2nc(-c3ccc4c(c3)OCO4)nc3ccccc23)cc1 10 µM, Cc1ccc(OCC(=O)Nc2ccccc2-c2ccccc2)cc1 3.55 µM, O=C(CCCc1ccccc1)N1CCN(c2ccc([N+](=O)[O-])cc2)CC1 8.91 µM, COc1cc(/C=C(/C#N)c2nc3ccccc3[nH]2)ccc1OCC(=O)Nc1ccccc1C 4.47 µM, Cc1ccccc1-c1ccc2ncnc(-n3ccnc3)c2c1 2 µM, C#CCOC(=O)Nc1ccc(=O)n(Cc2c(Cl)cccc2Cl)c1 1.58 µM, COc1ccc(/C=N/n2c(-c3cccs3)n[nH]c2=S)cc1 17.8 µM, COc1ccccc1-c1ccc2ncnc(NCc3cccnc3)c2c1 0.00794 µM, Cc1ccc(C)c(S(=O)(=O)NCc2ccc(C(=O)N3CCC(Cc4ccccc4)CC3)cc2)c1 4.47 µM, COC(=O)C(NNc1ccccc1)(NC(=O)c1ccccc1F)C(F)(F)F (configuration not stated) 2.24 µM, CC(=O)[C@H]1CC[C@H]2[C@@H]3C=CC4=CC(=O)CC[C@@]4(C)[C@H]3CC[C@]12C 1 µM, COc1ccc2[nH]cc(CCNc3ncncc3-c3ccccc3C)c2c1 0.0501 µM, CC(C)N(CCNC(=O)C1CCC(=O)N1Cc1ccc(F)cc1)Cc1ccccc1 (configuration not stated) 2.82 µM, CCOC(=O)CC(NC(=O)c1ccc(C)cc1)c1ccc(C)cc1 (configuration not stated) 14.1 µM, C=CCn1c(C(C)NC(=O)c2ccccc2)n[nH]c1=S (configuration not stated) 5.01 µM, CS(=O)(=O)Nc1cccc(-c2nc(NCc3cccs3)c3ccccc3n2)c1 10 µM, O=S(=O)(N/N=C/c1ccc2c(c1)OCCO2)c1ccc(Cl)cc1 2.82 µM, O=C(Nc1cccc(C(F)(F)F)c1)C1CCCN1S(=O)(=O)c1cccc2cccnc12 (configuration not stated) 11.2 µM, COc1ccc(CNC(=O)Nc2cccs2)cc1OC 5.62 µM

activity, negative = inhibition, inactive:
CCCCN(CCCC)CCCOC(=O)c1ccc(N)cc1 -26.5% [at 25.6 µM], CO[C@@H]1COC(=O)[C@H](C)NC(=O)[C@@H](C)COC(=O)CCC[C@H]1C 15.2% [at 11.4 µM], CN(C)c1ccc(/C=N\NC(=O)c2cnc3ccccc3c2)cc1 21.3% [at 11.4 µM], N=C(N)SCc1ccc(Cl)cc1Cl (tested in a mixture with another compound) -2.42% [at 11.4 µM], Cc1cc2ccccc2c[n+]1CC(O)C[n+]1cc2ccccc2cc1C 3.92% [at 11.4 µM], COc1nc(Cl)nc(Cl)c1Cl (tested in a mixture with another compound) -12.4% [at 11.4 µM]
